Screens: PubChem, National Center for Advancing Translational Sciences (NCATS)
Only a selection was taken, and hits are over-represented in it overall.
Methyltransferases: Primary Screen for Target Class Profiling of Small Molecule Inhibitors of Methyltransferases. purified enzyme, MTase-Glo SAH luminescence; active compounds read low. calls only at 40 µM. hit rate 3.9% among 25,000; call rule not given here
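Each enzyme was assayed with SAM and its substrate. SAH formation detected by MTase-Glo luminescence; single-point 40 uM screen[…].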
MTase-Glo counter: counter-screen for methyltransferase inhibitors: coupling enzymes without methyltransferase. Potency, µM (doses to about 57.3 µM), for the others: at the top dose activity change, negative = inhibition, usual class: inhibitors. shares compounds with Methyltransferases. hit rate 6% among 180. MTase-Glo coupled enzymes, SAH conversion luminescence, no MTase; active = well fitted inhibition curve with a large enough effect; inconclusive = small, poorly fitted or top-dose-only effect; note: potency is the fitted concentration of half-maximal effect
* marks the source's active call; other numbers are inactive results; i = inactive; ? = inconclusive; + = active, no number; [ ] = dose if it differs, or a comment. % is set by controls: 0 for no effect and ±100 for the full control effect.

SMILES | Methyltransferases | others
COc1ccc(NC(=O)N2Cc3c(sc4c3CCCC4)-n3cccc3C2c2cccc(OC)c2)cc1 (stereo unspecified) | i
COc1ccc(-c2n[nH]n3c2nc(=O)c2ccc(C(=O)NCCc4ccccc4)cc23)cc1 | i
C#CCNC(=O)CNC(=O)c1cccc(-c2cc(F)ccc2OC)c1 | i
COc1cc2nc(N3CCN(C(=O)COc4c(OC)cccc4C(C)C)CC3)nc(N)c2cc1OC | i
FC(F)(F)c1ccnc(N2CC[C@H](c3nnc(-c4ccncc4)o3)C2)n1 | + | MTase-Glo counter=-4.4%[85.7 µM]
COc1ncccc1-c1cc2c(ccn2CC2CCN([S+](C)(=O)[O-])CC2)c(N2CCOCC2)n1 | + | MTase-Glo counter=-0.8%
O=C(NCc1cccc(Cl)c1)c1cnc2c(c1)N(C(=O)Cc1ccc(O)cc1)CCC2 | + | MTase-Glo counter=18µM*
CCCn1c(=O)c2ccc(C(=O)NC(C)CC)cc2n2c(=O)n(CC(=O)c3ccc(Cl)cc3)nc12 (stereo unspecified) | i
CC(C)CCn1c(=O)c2ccc(C(=O)NC3CCCC3)cc2n2c(=O)n(CC(=O)NC3CCCC3)nc12 | i
CC(C)CCn1c(=O)c2ccc(C(=O)NCC(C)C)cc2n2c(=O)n(Cc3c(F)cccc3Cl)nc12 | i
Cc1ccc(NC(=O)Cn2nc3n(Cc4ccccc4)c(=O)c4ccccc4n3c2=O)cc1C | i
CC1CCCC(NC(=O)C2(C)Cn3c(cc4occc43)C(=O)N2Cc2ccc(F)cc2)C1C (stereo unspecified) | i
CC1(C(=O)NCc2ccc(F)cc2)Cn2cnc(C(=O)Nc3ccc4c(c3)OCCO4)c2C(=O)N1C1CC1 (stereo unspecified) | i
CC(C)c1ccc(S(=O)(=O)NCCn2c(CCc3ccccc3)nc3ccccc32)cc1 | i
COC(=O)C1=COC(O[C@@H]2O[C@H](COC(=O)/C=C/c3ccc(O)cc3)[C@@H](O)[C@H](O)[C@H]2O)C2C(CO)=CCC12 (stereo partly specified) | i
Cc1ccc(Cn2c(=O)c3ccccc3n3c(CCC(=O)NCc4ccccc4Cl)nnc23)cc1 | i
FC(F)(F)c1cccc(-c2nccn3c(C4CN(Cc5ccc6cn[nH]c6c5)C4)ncc23)c1 | + | MTase-Glo counter=-6.3%
CC1(C)CC[C@]2(C(=O)O)CC[C@]3(C)C(=CCC4[C@@]5(C)C[C@@H](O)[C@H](O)[C@@](C)(CO)C5[C@H](O)C[C@]43C)[C@@H]2C1 (stereo partly specified) | i
Cn1cnc(CN2CCNc3cc(Nc4ccccc4)ncc3C2)c1 | + | MTase-Glo counter=3.3%[85.7 µM]
CC(CCc1ccccc1)NC(=O)Cn1ccc2cc(S(=O)(=O)N3CCCCC3)ccc21 (stereo unspecified) | i
CC1CCN(S(=O)(=O)c2ccc3c(ccn3CCC(=O)N3CC(C)CC(C)C3)c2)CC1 (stereo unspecified) | i
COc1ccc(CN2C[C@@H](CO)[C@H](c3ccncc3)C2)c(OC)c1 | + | MTase-Glo counter=3.8%
CCc1ccc(CNC(=O)Cn2ccc3cc(S(=O)(=O)N4CCCCC4)ccc32)cc1 | i
Cc1ccc(Cl)cc1Nc1nn2c(=O)c3ccc(C(=O)NC4CCC(C)CC4)cc3nc2s1 (stereo unspecified) | i
Cc1cc(C)cc(N2C(=O)c3cc4occc4n3CC2(C)C(=O)NC2CCCC(C)C2C)c1 (stereo unspecified) | i
SMILES | Methyltransferases | others
COc1cc(NC(=O)c2cc3n(n2)CC(C)(C(=O)NC2CCCCC2)N(C)C3=O)cc(OC)c1 (stereo unspecified) | i
CC(C)OCCCNC(=O)C1c2c(n(C)c3ccccc23)SCC(=O)N1c1ccc(C(C)C)cc1 (stereo unspecified) | i
CC(C)CNC(=O)c1ccc2c(=O)n(CC(C)C)c3nn(Cc4ccccc4Cl)c(=O)n3c2c1 | i
CCOC(=O)c1cc2n(n1)CC(C)(C(=O)NC1CCCCC1)N(Cc1ccc(CC)cc1)C2=O (stereo unspecified) | i
Cc1noc2c(NC3CCN(C)CC3)cc(-c3cccs3)nc12 | + | MTase-Glo counter=4.6%[85.7 µM]
O=C(CCc1nnc2n(CCc3ccccc3)c(=O)c3ccccc3n12)Nc1cccc(Cl)c1 | i
CCC(C)NC(=O)c1ccc2c(=O)n(C(C)C)c3nn(CC(=O)c4cccc(Cl)c4)c(=O)n3c2c1 (stereo unspecified) | i
CC(C)c1cc2n(n1)CC(C)(C(=O)NC1CCCCC1)N(Cc1ccccc1)C2=O (stereo unspecified) | i
CC1CCCC(NC(=O)C2(C)Cn3c(cc4sccc43)C(=O)N2Cc2cccs2)C1C (stereo unspecified) | i
CC1=CC(=O)CC(C)(C)[C@@]1(O)/C=C/C(C)O[C@@H]1O[C@H](CO)[C@@H](O)[C@H](O)[C@H]1O (stereo partly specified) | i
CCc1ccccc1NC(=O)Cn1nc2n(C(C)C)c(=O)c3ccc(C(=O)NC(C)C)cc3n2c1=O | i
Cc1noc2c(NCCN3CCOCC3)cc(-c3ccsc3)nc12 | i
CCC1c2ccc(C)n2CCN1C(=O)Nc1ccc(Cl)cc1 (stereo unspecified) | i
CCC(C)NC(=O)c1ccc2c(=O)n(CC(C)C)c3nn(Cc4cccc(OC)c4)c(=O)n3c2c1 (stereo unspecified) | i
O=C(CCc1nnc2n(Cc3ccccc3Cl)c(=O)c3ccccc3n12)N1CC=C(c2ccccc2)CC1 | i
CCC(C)C(=O)OC[C@H]1O[C@H](O[C@H]2O[C@H](CO)[C@@H](O)[C@H](O)[C@H]2O)[C@H](O)[C@@H](O)[C@@H]1O (stereo partly specified) | i
COc1ccc(-c2cc3n(n2)CC(C)(C(=O)NCc2ccccc2OC)N(c2cccc(SC)c2)C3=O)cc1 (stereo unspecified) | i
Cc1nc2cccnc2n1CC1CCCN(S(=O)(=O)c2ccc3c(c2)OCCO3)C1 (stereo unspecified) | + | MTase-Glo counter=-2.9%
CCC(C)NC(=O)c1ccc2c(=O)n(Cc3ccccc3)c3nn(Cc4cccc(F)c4)c(=O)n3c2c1 (stereo unspecified) | i
Cc1ccc(NC(=O)N2CCc3c(c4ccccc4n3CC3CC3)C2)cc1 | + | MTase-Glo counter=5.1%
CC1(C(=O)NC2CCCCCC2)Cn2c(cc3sccc32)C(=O)N1c1ccc(Cl)cc1 (stereo unspecified) | i
COC(=O)c1nc(NC(=O)Cn2nc3c(cc2=O)CCCC3)sc1C(C)C | + | MTase-Glo counter=-1.1%
CN1CCN(CCCNC(=O)c2cc3n(n2)CC(C)(C(=O)NC2CCCCCC2)N(C)C3=O)CC1 (stereo unspecified) | i
CC1(C(=O)NC2CCCC2)Cn2c(cc3ccccc32)C(=O)N1c1ccc(CN2CCOCC2)cc1 (stereo unspecified) | i
O=C(Nc1ccc2c(N3CCCCC3)ncnc2c1)c1ccccc1C(F)(F)F | + | MTase-Glo counter=1.7µM*
SMILES | Methyltransferases | others
CN(CCCN1C(=O)c2ccc(-c3ccco3)n2CC1(C)C(=O)NC1CCCC1)C1CCCCC1 (stereo unspecified) | i
COc1ccc(CN2C(=O)c3cc4c(OC)ccc(OC)c4n3CC2(C)C(=O)NC2CCCC2)cc1 (stereo unspecified) | i
O=C(NCCc1ccccc1)c1cc(-c2ccc(Cl)cc2)nc2n[nH]c(-c3ccccc3)c12 | i
CC1CCC2(C)C(CC(O)C(O)C23CO3)C1(C)CCC1=CC(=O)OC1O (stereo unspecified) | i
O=C(CCc1nnc2n(Cc3ccc(Cl)cc3)c(=O)c3ccccc3n12)NCCCN1CCOCC1 | i
C=CCn1c(=O)c2ccc(C(=O)NC(C)C)cc2n2c(=O)n(CC(=O)NCCc3ccccc3)nc12 | i
OCCN1CCN(CCCN2c3ccccc3Sc3ccc(Cl)cc32)CC1 | i
COc1nccc(N2CCC(CC(=O)N3CCN(C(C)=O)CC3)CC2)n1 | i
CN(C)CCOCC1(C)COc2ccc(C(=O)Nc3ccc4[nH]ccc4c3)cc2N1 (stereo unspecified) | + | MTase-Glo counter=-1.1%[85.7 µM]
Cc1ccc(Cn2c(=O)c3ccccc3n3c(SCC(=O)Nc4cccc(F)c4)nnc23)cc1 | i
